Measured values published in PubChem BioAssay AID651956 (Broad Institute, 2012).
Potency and affinity values are given separately. Records with an inconclusive call do not appear. A number with no mark means an inactive call.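 Rule for the calls: active = in every test run, a fitted half-maximal concentration for signal decrease at or below twice the highest tested concentration; inconclusive = runs disagree, flat 30 to 70% decrease, or poor fit; inactive = the rest.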

Experiment: activation of miR-122 Renilla sensor silencing – cell-based, Huh7 psiCHECK-miR122, Renilla luciferase, cherry-picked, dose response (AID 651956);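 note: 0% = median neutral control wells and -100% = median positive control wells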
Conditions: Huh7 psiCHECK-miR122 Renilla luciferase reporter, 48 h; series mostly up to 35 µM; activity change, negative = signal decrease: at the top concentration

Structure (SMILES)	activity change, negative = signal decrease
O=C(N/N=C/c1ccco1)c1cccc(N2CCCC2=O)c1	104%
O=C(Nc1ccccc1F)N1C[C@H]2[C@@H](c3ccccc31)[C@@H](CO)N2C(=O)C1CC1	-13.7%
CCNC(=O)C[C@@H]1CC[C@H]2[C@@H](COc3ccc(NC(=O)c4ccc(C(F)(F)F)cc4)cc3C(=O)N2C)O1	-32.2%
COc1cccc(C(=O)Nc2ccc3c(c2)C(=O)N(C)[C@H]2CC[C@H](CC(=O)NCc4ccc(F)cc4)O[C@@H]2CO3)c1	60.8%
CC(C)CC#Cc1ccc([C@H]2[C@@H](CO)N3CCCCN(S(=O)(=O)Cc4ccccc4)C[C@H]23)cc1	-137%
COC(=O)c1c(N)nc(C)n1-c1ccc(OC)cc1	-18.8%
COCC(=O)N1[C@H](CO)[C@@H](c2ccccc2)[C@H]1CNC(=O)c1ccccn1	15.5%
CN(C)CCCN(C(=O)CCc1ccccc1)c1nc2ccc(Br)cc2s1	-98.6%
CC(=O)N(C)C[C@@H]1[C@@H](c2ccccc2)[C@H](CO)N1C(=O)C1CCC1	-15.8%
CN(C)CCCNC(=O)C[C@H]1CC[C@H]2[C@H](COc3ccc(NC(=O)c4cccc(F)c4)cc3C(=O)N2C)O1	55.7%
Cc1cc(C)cc(OCC(O)CN2CCC(CN3C(=O)c4cccc5cccc(c45)C3=O)CC2)c1 (stereo not drawn)	1.75%
COCC(=O)NC[C@H]1[C@@H](c2ccc(C3=CCCC3)cc2)[C@@H](CO)N1C(=O)C1CC1	9.17%
Cc1ccc(-n2c(Cc3ccccc3)n[nH]c2=S)cc1	52.8%
CC(C)C(=O)Nc1ccc2c(c1)C(=O)N(C)[C@H]1CC[C@H](CC(=O)O)O[C@H]1CO2	115%
COCC(=O)N(C[C@H]1[C@H](c2ccccc2)[C@H](CO)N1C(=O)NC(C)C)C(C)C	472% [at 30 µM]
CCCC(=O)Nc1ccc2c(c1)C(=O)N(C)[C@@H]1CC[C@H](CC(=O)Nc3cn(C)nc3C)O[C@@H]1CO2	-22.3%
COCC(=O)N1[C@@H](CO)[C@@H]2c3ccccc3N(C(=O)C3CC3)C[C@@H]21	17.5%
C/C=C/c1ccc([C@@H]2[C@H](CO)N[C@H]2CN(CC)C(=O)CN2CCOCC2)cc1	-20.8%
N=c1c2c(-c3ccccc3)c(-c3ccccc3)n(Cc3ccccc3)c2ncn1CCCO	45.8%

Structure (SMILES)	activity change, negative = signal decrease
COc1cccc(NC(=O)N2[C@H](CO)[C@@H](c3ccccc3)[C@H]2CNCC(C)C)c1	-34.4%
COc1cc(N)c(Cl)cc1NC(=O)c1ccccc1	-28%
Cn1c(-c2ccc(N)cc2)nc2ccccc21	38.5%
CN1C(=O)c2cc(NC(=O)c3cccc(F)c3)ccc2OC[C@@H]2O[C@@H](CC(=O)Nc3ccccc3)CC[C@@H]21	-6.67%
C[C@H](CO)N1C[C@H](C)[C@H](CN(C)Cc2ccccc2)Oc2cc(/C=C/c3ccccc3)ccc2S1(=O)=O	-55.6%
CCN(C[C@H]1N[C@H](CO)[C@H]1c1ccc(C2=CCCC2)cc1)C(=O)c1cccnc1	60.6%
C[C@@H]1CN([C@H](C)CO)S(=O)(=O)c2ccc(C3=CCCCC3)cc2O[C@@H]1CN(C)C(=O)Nc1ccc2c(c1)OCO2	-88.8%
C[C@@H]1CN([C@@H](C)CO)C(=O)c2cccc(NC(=O)c3ccc(-c4nccs4)cc3)c2O[C@H]1CN(C)Cc1ccc2c(c1)OCO2	28.6%
COc1cccc(C(=O)Nc2ccc3c(c2)C(=O)N(C)[C@@H]2CC[C@@H](CC(=O)NCc4ccc(F)cc4)O[C@@H]2CO3)c1	22.5%
CN1C(=O)c2cc(NC(=O)c3cccc(F)c3)ccc2OC[C@H]2O[C@H](CC(=O)NC3CCC3)CC[C@@H]21	-4.17%
COC(=O)C[C@H]1CC[C@H]2[C@H](COc3ccc(NC(=O)c4cscn4)cc3C(=O)N2C)O1	-0.909%
Cc1ccccc1NCN1C(=O)C2C3C=CC(C3)C2C1=O (stereo not drawn)	-8.98%
CCC(=O)N(C)C[C@@H]1[C@@H](c2ccccc2)[C@H](CO)N1Cc1cccnc1	-36.5%
COCC(=O)Nc1ccc2c(c1)C(=O)N(C)[C@@H]1CC[C@@H](CC(=O)NCCCN(C)C)O[C@@H]1CO2	-13.9%
CN1C(=O)c2cc(NC(=O)Cc3ccccc3)ccc2OC[C@H]2O[C@@H](CC(=O)NC3CCC3)CC[C@H]21	-7.88%
CNC(=O)C[C@H]1CC[C@@H]2[C@H](COc3ccc(NC(=O)Nc4cccc(F)c4)cc3C(=O)N2C)O1	14.6%
N#Cc1c(N)nc2c(c1-c1cccs1)CCCC2	42.8%
CCC(=O)N1[C@H](CN(C(C)C)S(C)(=O)=O)[C@@H](c2ccccc2)[C@@H]1CO	-31.1%
Cc1noc(C)c1NC(=O)Nc1ccc2c(c1)C(=O)N(C)[C@@H]1CC[C@H](CC(=O)N[C@H]3CCN(Cc4ccccc4)C3)O[C@H]1CO2	231%
